Entries with a potency or affinity are not part of this list. Activity calls are given as the source filed them.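 The calls were made as follows: active = cell killing, meaning signal decrease, with fitted half-maximal dose at or below ten times the top valid tested dose; inconclusive = poor fit, or flat curve with 30 to 70% signal loss; inactive = the rest.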

This assay in a line: HeLa cell cytotoxicity, dose response, cytotoxicity control for MITF activator project, CellTiter-Glo luminescence, cherry-pick samples (AID 540259). As to conditions: HeLa viability, CellTiter-Glo ATP luminescence, 24 h; series mostly up to 35 µM.
As to `Cn1c(NC(=O)CCC2CCCCC2)cc(=O)n(C)c1=O`, the outcome was inactive.
As for `c1csc(CSc2nc3ccccc3s2)c1`, the entry is “inactive”; as for `CSc1cccc(NC(=O)c2cnn3ccccc23)c1`, “inactive”.
On to `COc1cccc(C2Nc3ccccc3C(=O)N2c2ccc(F)cc2)c1O` (configuration not stated), for which the compound was classed as inactive.
As to `CCCc1nc2ccc(NC(C)=O)cc2c(=O)n1Cc1ccc(Cl)cc1`, the result was inactive.
As for `C/C(=N\OC(=O)Nc1ccccc1)c1ccc(C)cc1`, the call was inactive.
As for `C#CCSc1nnc(-c2ccc(O)cc2)o1`, the entry is “inactive”; as for `CC(=O)Nc1ccc2c(c1)ncn2-c1ccccc1`, “inactive”.
Take `O=C(Nc1ccc2ccccc2c1)c1cc(F)c(F)cc1Cl`: the call was inactive.
The result for `Cc1ccc(N2C(=O)S/C(=C/c3cn(C)c4ccccc34)C2=O)cc1` reads “inactive”; that for `COc1ccc(-c2cn(CC3CCCCC3)nn2)cc1`, “inactive”; that for `CCc1cccc(NC(=O)c2sc3nc4n(c(=O)c3c2C)CCC4)c1`, “inactive”.
As for `CC(C)(C)C(=O)N1CCN(c2nc3ccccc3s2)CC1`, the entry is “inactive”; as for `COC(=O)c1ccc(CSC2=NCCS2)cc1`, “inactive”; as for `CCCCC(=O)Nc1sc2c(c1C#N)CC(C)(C)OC2`, “inactive”.
With `COCc1ccc(-c2c(-c3ccc(OC)cc3)oc(=O)c3cc(OC)c(OC)cc23)cc1`, the compound was called inactive.
As to `O=Cc1ccc(OCc2ccc3ccccc3c2)cc1`, the call was inactive.
The result for `COC(=O)c1cc(-c2ccc(OC)cc2)n[nH]1` reads “inactive”; that for `O=C(NC1=NCCS1)c1ccc(Cl)s1`, “inactive”; that for `O=C(CCCc1ccccc1)c1ccccc1`, “inactive”.
The result for `CCN(CC)c1ccc(C(=O)NNC(=O)c2cccn2C)cc1` reads “inactive”.
As to `CCC(C)NC(=O)c1cn(-c2cccc(C)n2)cn1` (configuration not stated), the compound was classed as inactive.
Regarding `O=C(c1nnc(-c2ccc(Cl)cc2)o1)C1CCCC1`, the compound was classed as inactive.
Regarding `O=C(Nc1ccc(Br)cc1F)c1ccc2nsnc2c1`, the compound was classed as inactive.
As for `O=C(c1noc2c1CCCC2)N1CCc2ccccc2C1`, the entry is “inactive”; as for `CCCCSc1nsc(NC(C)=O)n1`, “inactive”.
Take `CCCCNC(=O)c1cc2ccccc2s1`: the compound was called inactive.
Turning to `O=C(Nc1cccnc1)c1cc(-c2ccc(Cl)cc2)on1`, the call was inactive.
With `Cc1cccc(C(=O)Nc2ccn(C)n2)c1`, the call was inactive.
As for `NC(=O)c1ccc(-c2noc(-c3cccc(Cl)c3)n2)cc1`, the call was inactive.
In the case of `COc1ccc(C(=O)CN2Cc3ccccc3C2=N)cc1`, the call was inactive.
The result for `COc1ccc(N=C(C)c2sc3ccccc3c2O)cc1` reads “inactive”.
On to `Cc1cccc(NC(=O)c2sc3nc(N)c(C#N)cc3c2N)c1`, for which the compound was classed as inactive.
On to `CC1CCc2nc(NC(=O)Cc3cccs3)sc2C1` (configuration not stated), for which the compound was classed as inactive.
As for `Cc1ccc(-n2nnc3ccccc3c2=O)cc1C`, the entry is “inactive”; as for `COc1ccc(NC(=O)CCCn2c(=O)oc3ccccc32)cc1Cl`, “inactive”; as for `Cc1ccc(CNc2nc(C)cs2)cc1`, “inactive”.

The values are drawn from PubChem BioAssay AID540259 (Broad Institute, 2011).
